In PubChem BioAssay (EPA / NIEHS):
Inconclusive results are not listed. Activity calls are given as the source filed them. How the source made its calls: active means hit-call score of the fitted dose curve at least 0.9, where 1 is the maximum; inconclusive means response in the unintended direction; inactive means score below 0.9.

Columns and labels:
[1] = molecular target: mouse Peroxisome Proliferator-activated Receptor gamma (PPARg), Pparg (gene 19016) (UniProt P37238); assay: ATG_mPPARg_XSP1: Attagene TRANS-FACTORIAL Multi-Species (XSP1) HepG2 Assay for mouse Peroxisome Proliferator-activated Receptor gamma (PPARg) (AID 2283802)
How it was run: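 HepG2 cells transiently transfected with GAL4-UAS reporter units driven by mouse PPARg–GAL4 chimera; 3 nM 6-alpha-fluorotestosterone present. After 24 h dosing, reporter mRNA quantified by RT-PCR, fluorescent labelling and capillary electrophoresis; gain of signal versus DMSO.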

[2] = molecular target: Nuclear receptor subfamily 1 group I member 2 (Mus musculus) (UniProt O54915); assay: ATG_mPXR_XSP1: Attagene TRANS-FACTORIAL Multi-Species (XSP1) HepG2 Assay for mouse Pregnane X Receptor (PXR) (AID 2283803)
How it was run: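 Transiently transfected HepG2 cells expressing a receptor-Gal4 chimera drive a GAL4-UAS reporter; 3 nM 6-alpha-fluorotestosterone included. Reporter mRNA read 24 h post-dose by RT-PCR and capillary electrophoresis; gain of signal relative to DMSO.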

[3] = molecular target: human Thyroid hormone Receptor alpha (TRa), THRA (gene 7067) (UniProt P10827); assay: ATG_hTRa_XSP1: Attagene TRANS-FACTORIAL Multi-Species (XSP1) HepG2 Assay for human Thyroid hormone Receptor alpha (TRa) (AID 2283805)
How it was run: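 HepG2 cells transiently transfected with GAL4-UAS reporter units expressing chimeric NR-Gal4 proteins, dosed 24 hours with 3 nM 6-alpha-fluorotestosterone present. Reporter mRNA measured by RT-PCR and capillary electrophoresis; gain of signal fitted versus DMSO.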

[4] = molecular target: zebrafish Thyroid Hormone Receptor alpha (TRa), thraa (gene 30670) (UniProt Q98867); assay: ATG_zfTRa_XSP1: Attagene TRANS-FACTORIAL Multi-Species (XSP1) HepG2 Assay for zebrafish Thyroid Hormone Receptor alpha (TRa) (AID 2283807)
How it was run: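 HepG2 cells transiently transfected with GAL4-UAS reporter units including a zebrafish TRa–Gal4 chimera, dosed 24 h with 3 nM 6-alpha-fluorotestosterone present. Reporter mRNA quantified by RT-PCR and capillary electrophoresis; gain versus DMSO.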

[5] = molecular target: human Thyroid hormone Receptor beta (TRb), THRB (gene 7068) (UniProt P10828); assay: ATG_hTRb_XSP1: Attagene TRANS-FACTORIAL Multi-Species (XSP1) HepG2 Assay for human Thyroid hormone Receptor beta (TRb) (AID 2283808)
Protocol: ATG_XSP1_multi-species_TRANS is a cell-based, multiplexed assay created by modifying the existing Attagene TRANS-FACTORIAL system to include a panel of nuclear receptors from some or all the following species: human (Homo sapiens), mouse (Mus musculus), frog (Xenopus laevis), zebrafish (Danio rerio), chicken (Gallus gallus), and turtle (Chrysemys picta). The ECOTOX-FACTORIAL format uses HepG2, a human liver cell line, with measurements taken at 24 hours after chemical dosing in a 24-well plate. Xsp1 included 3 nM 6-alpha-fluorotestosterone to partially stimulate the androgen receptor.ATG_hTRb_XSP1 is one of 29 assay components measured or calculated from the ATG_XSP1_multi-species_TRANS assay. It is designed to make measurements of mRNA induction, a form of inducible reporter, as detected with fluorescence intensity signals by Reverse transcription polymerase chain reaction (RT-PCR) and Capillary electrophoresis technology.The assay endpoint ATG_hTRb_XSP1 was analyzed in the positive analysis fitting direction relative to DMSO as the negative control and baseline of activity. […] Furthermore, this assay endpoint can be referred to as a primary readout, because this assay has produced multiple assay endpoints where this one serves a reporter gene function. […]

[6] = molecular target: zebrafish Thyroid Hormone Receptor beta (TRb), thrb (gene 30607) (UniProt Q9PVE4); assay: ATG_zfTRb_XSP1: Attagene TRANS-FACTORIAL Multi-Species (XSP1) HepG2 Assay for zebrafish Thyroid Hormone Receptor beta (TRb) (AID 2283809)
How it was run: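 HepG2 cells transiently transfected with multiplexed GAL4-UAS reporter units expressing chimeric zebrafish TRb–Gal4. Dosed 24 h with 3 nM 6-alpha-fluorotestosterone present; reporter mRNA measured by RT-PCR, HpaI digestion and capillary electrophoresis; gain of signal versus DMSO.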

[7] = ATG_M_06_XSP2: Attagene TRANS-FACTORIAL Multi-Species (XSP2) HepG2 Assay for M06 Transcription Factor (Internal Marker) (AID 2283811);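 further: internal background marker reporter mRNA measured by RT-PCR and capillary electrophoresis; hits are increases in signal above the DMSO baseline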
How it was run: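 HepG2 cells transiently transfected with GAL4-UAS multi-reporter constructs, dosed 24 h with 3 nM 6-alpha-fluorotestosterone plus 1.5 nM norgestrel present to stimulate androgen receptor. Reporter mRNA quantified by RT-PCR, 6-FAM labelling, HpaI digestion and capillary electrophoresis; gain-of-signal fitted versus DMSO baseline.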

[8] = test system: turtle Estrogen Receptor (ERa), gene 101933533; assay: ATG_trERa_XSP2: Attagene TRANS-FACTORIAL Multi-Species (XSP2) HepG2 Assay for turtle Estrogen Receptor (ERa) (AID 2283812);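 further: human HepG2 liver cells transiently expressing turtle ERa-Gal4 chimeric receptor; actives raise reporter signal above DMSO so AC50 reflects agonist activity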
How it was run: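 HepG2 cells transiently transfected with GAL4-UAS reporter units expressing turtle ERa-Gal4 chimera. Reporter mRNA measured after 24 h dosing by RT-PCR, fluorescent labelling and capillary electrophoresis; gain of signal fitted versus DMSO.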

[9] = molecular target: frog Thyroid hormone Receptor alpha (TRa), thra-a (gene 397942) (UniProt P15204); assay: ATG_frTRa_XSP1: Attagene TRANS-FACTORIAL Multi-Species (XSP1) HepG2 Assay for frog Thyroid hormone Receptor alpha (TRa) (AID 2283804)
How it was run: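 HepG2 cells transiently transfected with frog TRa-GAL4 chimeric reporter units, dosed 24 hr with 3 nM 6-alpha-fluorotestosterone present; reporter mRNA quantified by RT-PCR, fluorescent labelling and capillary electrophoresis, gain of signal versus DMSO.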

[10] = ATG_XTT_Cytotoxicity_XSP1: Cytotoxicity Assessment in the Attagene TRANS-FACTORIAL Multi-Species (XSP1) HepG2 Assay (AID 2283810)
Protocol: ATG_XSP1_XTT_Cytotoxicity_multi-species is a cell-based, single-readout assay that uses HepG2, a human liver cell line, with measurements taken at 24 hours after chemical dosing in a 24-well plate. Xsp1 included 3 nM 6-alpha-fluorotestosterone to partially stimulate the androgen receptor.ATG_XTT_Cytotoxicity_XSP1 is an assay component measured from the ATG_XSP1_XTT_Cytotoxicity_multi-species assay. It is designed to make measurements of cell number, a form of viability reporter, as detected with fluorescence intensity signals by XTT cytotoxicity assay technology.This assay endpoint, ATG_XTT_Cytotoxicity_XSP1, was analyzed in the positive analysis fitting direction relative to DMSO as the negative control and baseline of activity. Using a type of viability reporter, loss-of-signal activity can be used to understand changes in the viability. Furthermore, this assay endpoint can be referred to as a primary readout, because the performed assay has only produced 1 assay endpoint. […]
Human liver HepG2 cells are transiently transfected with multiple reporter transcription units (MRTUs) in 6-well plates using FuGene 6 reagent (Roche; 3 ml FuGene/1 mg DNA). […] A major difference between the CIS and TRANS system is that in CIS activities of endogenous TFs are measured, whereas the TRANS assay evaluates changes in activities of exogenous, chimeric NR-Gal4 proteins. […]

Chain of human Thyroid hormone Receptor alpha (TRa), THRA (gene 7067) (P10827 whole entry, looked up, the tested form may be a part): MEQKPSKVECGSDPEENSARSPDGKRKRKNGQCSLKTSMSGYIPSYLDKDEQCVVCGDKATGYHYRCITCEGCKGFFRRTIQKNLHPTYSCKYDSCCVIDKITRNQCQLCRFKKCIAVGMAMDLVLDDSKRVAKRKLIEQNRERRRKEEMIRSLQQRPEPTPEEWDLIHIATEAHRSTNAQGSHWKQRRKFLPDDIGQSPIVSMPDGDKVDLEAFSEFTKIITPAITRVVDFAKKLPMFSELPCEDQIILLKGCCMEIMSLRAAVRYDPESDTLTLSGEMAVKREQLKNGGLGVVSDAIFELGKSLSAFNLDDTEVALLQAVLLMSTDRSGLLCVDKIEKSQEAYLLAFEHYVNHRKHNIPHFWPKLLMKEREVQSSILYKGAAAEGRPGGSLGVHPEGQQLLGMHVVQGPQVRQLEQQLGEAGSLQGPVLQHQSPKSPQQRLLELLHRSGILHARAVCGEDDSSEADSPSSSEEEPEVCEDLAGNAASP
Chain of zebrafish Thyroid Hormone Receptor alpha (TRa), thraa (gene 30670) (Q98867 whole entry, looked up, the tested form may be a part): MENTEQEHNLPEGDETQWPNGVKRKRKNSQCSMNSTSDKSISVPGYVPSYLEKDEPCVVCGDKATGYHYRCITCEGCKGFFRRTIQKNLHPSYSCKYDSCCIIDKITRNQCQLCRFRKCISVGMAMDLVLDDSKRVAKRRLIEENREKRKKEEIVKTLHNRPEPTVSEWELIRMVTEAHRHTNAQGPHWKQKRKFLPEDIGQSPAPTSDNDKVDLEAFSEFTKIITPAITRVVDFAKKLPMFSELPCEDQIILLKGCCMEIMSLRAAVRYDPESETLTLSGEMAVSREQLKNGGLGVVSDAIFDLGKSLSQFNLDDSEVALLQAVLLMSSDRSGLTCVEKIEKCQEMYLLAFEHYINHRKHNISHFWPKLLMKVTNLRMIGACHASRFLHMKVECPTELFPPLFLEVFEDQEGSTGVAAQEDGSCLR
Chain of human Thyroid hormone Receptor beta (TRb), THRB (gene 7068) (P10828 whole entry, looked up): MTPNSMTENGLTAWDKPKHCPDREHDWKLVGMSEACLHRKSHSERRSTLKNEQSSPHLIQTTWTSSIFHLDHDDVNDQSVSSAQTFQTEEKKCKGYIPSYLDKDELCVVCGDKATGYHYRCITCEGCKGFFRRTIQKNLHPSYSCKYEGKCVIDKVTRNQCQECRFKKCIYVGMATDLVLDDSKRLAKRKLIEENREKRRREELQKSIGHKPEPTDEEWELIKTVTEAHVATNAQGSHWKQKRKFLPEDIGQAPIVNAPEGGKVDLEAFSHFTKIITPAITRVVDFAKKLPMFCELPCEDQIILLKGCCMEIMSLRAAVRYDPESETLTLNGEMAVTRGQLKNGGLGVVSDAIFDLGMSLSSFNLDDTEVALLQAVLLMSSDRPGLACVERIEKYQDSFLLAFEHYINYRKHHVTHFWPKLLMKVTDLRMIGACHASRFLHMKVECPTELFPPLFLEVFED
Chain of zebrafish Thyroid Hormone Receptor beta (TRb), thrb (gene 30607) (Q9PVE4 whole entry, looked up, the tested form may be a part): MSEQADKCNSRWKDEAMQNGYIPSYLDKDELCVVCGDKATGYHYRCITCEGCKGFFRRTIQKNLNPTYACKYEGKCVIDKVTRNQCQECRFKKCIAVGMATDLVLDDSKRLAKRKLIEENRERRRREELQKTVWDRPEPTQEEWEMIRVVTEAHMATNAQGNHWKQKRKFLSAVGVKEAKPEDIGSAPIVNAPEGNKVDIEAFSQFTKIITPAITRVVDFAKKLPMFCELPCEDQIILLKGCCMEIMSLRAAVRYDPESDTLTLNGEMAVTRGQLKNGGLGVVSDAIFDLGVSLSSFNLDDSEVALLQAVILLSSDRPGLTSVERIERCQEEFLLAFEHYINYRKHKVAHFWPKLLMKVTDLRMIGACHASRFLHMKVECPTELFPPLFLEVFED
Chain of mouse Peroxisome Proliferator-activated Receptor gamma (PPARg), Pparg (gene 19016) (P37238 whole entry, looked up, the tested form may be a part): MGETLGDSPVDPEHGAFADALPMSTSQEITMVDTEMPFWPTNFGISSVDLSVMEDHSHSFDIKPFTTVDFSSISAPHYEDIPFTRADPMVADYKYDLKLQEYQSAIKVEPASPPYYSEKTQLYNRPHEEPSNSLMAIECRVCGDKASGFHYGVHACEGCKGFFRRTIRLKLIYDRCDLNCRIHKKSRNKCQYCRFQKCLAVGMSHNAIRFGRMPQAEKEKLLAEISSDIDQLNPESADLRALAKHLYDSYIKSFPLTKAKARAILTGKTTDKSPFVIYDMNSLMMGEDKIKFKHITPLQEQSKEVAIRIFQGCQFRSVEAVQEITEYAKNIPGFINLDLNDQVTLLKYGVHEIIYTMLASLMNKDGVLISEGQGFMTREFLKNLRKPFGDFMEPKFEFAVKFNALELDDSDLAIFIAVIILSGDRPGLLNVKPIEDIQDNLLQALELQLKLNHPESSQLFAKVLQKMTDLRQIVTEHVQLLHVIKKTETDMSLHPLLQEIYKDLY
Chain of Nuclear receptor subfamily 1 group I member 2 (Mus musculus) (O54915 whole entry, looked up, the tested form may be a part): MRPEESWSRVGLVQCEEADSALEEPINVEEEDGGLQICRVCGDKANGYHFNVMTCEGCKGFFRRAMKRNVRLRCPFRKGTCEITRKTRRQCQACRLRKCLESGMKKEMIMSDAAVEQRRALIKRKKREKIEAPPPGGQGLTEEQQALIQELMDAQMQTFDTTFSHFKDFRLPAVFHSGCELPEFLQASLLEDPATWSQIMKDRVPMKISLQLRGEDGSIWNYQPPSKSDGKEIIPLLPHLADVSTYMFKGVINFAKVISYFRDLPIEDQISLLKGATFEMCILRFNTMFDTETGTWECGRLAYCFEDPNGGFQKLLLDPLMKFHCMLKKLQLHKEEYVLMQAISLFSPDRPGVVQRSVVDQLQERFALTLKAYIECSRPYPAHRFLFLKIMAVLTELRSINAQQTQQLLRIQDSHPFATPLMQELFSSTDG
Chain of frog Thyroid hormone Receptor alpha (TRa), thra-a (gene 397942) (P15204 whole entry, looked up, the tested form may be a part): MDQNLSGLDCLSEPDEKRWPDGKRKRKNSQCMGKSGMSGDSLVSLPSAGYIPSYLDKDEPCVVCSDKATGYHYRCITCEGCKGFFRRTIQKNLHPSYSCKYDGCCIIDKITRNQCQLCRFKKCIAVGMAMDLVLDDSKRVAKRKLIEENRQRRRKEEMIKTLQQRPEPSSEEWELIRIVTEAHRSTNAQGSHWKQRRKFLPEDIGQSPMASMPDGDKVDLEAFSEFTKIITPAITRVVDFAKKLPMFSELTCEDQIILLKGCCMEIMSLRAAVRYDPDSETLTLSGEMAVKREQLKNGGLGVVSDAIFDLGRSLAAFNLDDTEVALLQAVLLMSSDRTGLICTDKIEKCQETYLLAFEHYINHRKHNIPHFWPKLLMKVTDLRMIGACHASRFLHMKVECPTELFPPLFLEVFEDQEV

Structure (SMILES)	outcome [1]	outcome [2]	outcome [3]	outcome [4]	outcome [5]	outcome [6]	outcome [7]	AC50 [8]	outcome [9]	outcome [10]
O=C(c1ccccc1)c1ccc(O)cc1O	inactive	inactive	inactive	inactive	inactive	inactive	inactive	2810 nM (active)		
C[C@]12CC[C@H]3C(=CCc4cc(O)ccc43)[C@@H]1CCC2=O			inactive	inactive	inactive	inactive	inactive	12.9 nM (active)	inactive	inactive
